# Laboratory results published in PubChem BioAssay AID651956 (Broad Institute, 2012).
# Potency and affinity values are given separately. Records with an inconclusive call do not appear. A call without a number means that no potency is given here. The source made the active and inactive calls.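 The calls were made as follows: active = in every test run, a fitted half-maximal concentration for signal decrease at or below twice the highest tested concentration; inconclusive = runs disagree, flat 30 to 70% decrease, or poor fit; inactive = the rest.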
# Assay: activation of miR-122 Renilla sensor silencing – cell-based, Huh7 psiCHECK-miR122, Renilla luciferase, cherry-picked, dose response (AID 651956);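 also: Renilla luciferase from a miR-122 sensor reporter so lower signal means miR-122 activation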
row,Structure (SMILES),outcome
1,COc1ccc(C2SCC(=O)Nc3c2c(=O)[nH]n3C2CCCCCC2)cc1 (centres undefined),inactive
2,O=C1NC(=O)N(CCC2=CCCCC2)C(=O)/C1=C\c1cccs1,inactive
3,O=C(c1ccco1)c1cn(Cc2ccccc2Cl)c2ccccc12,inactive
4,COc1ccc2c(c1)c(CCN)c(C)n2Cc1ccccc1,inactive
